Assay: adipocyte viability effects, profiling panel, cell-based, 3T3-L1 adipocytes, calcein-AM fluorescence, 48 h, basal (AID 1163)
Details: 3T3-L1 adipocytes viability, higher = more signal
Note: test concentration not given here.

Compound	z-score
[N-]=[N+]=Nc1ccccc1C[C@]1(C(=O)O)COC(c2ccc(OCCCO)cc2)=N1	0.909
CC(=O)NCCCC[C@@H]1NC(=O)[C@@H]2C[C@H](C(=O)NCCCCCN)[C@H](c3cccc(OCCO)c3)N2C1=O	0.749
COc1ccc(C#Cc2ccc3c(c2)[C@]2(C(=O)N3)[C@H](c3ccc(OCCO)cc3)N3[C@H](c4ccccc4)[C@H](c4ccccc4)OC(=O)[C@H]3[C@@H]2C(=O)NC[C@H](O)c2ccccc2)cc1	-0.177
CC(C)NC(=O)[C@@]1(C)c2ccccc2C(=O)N(Cc2ccc(OC(F)(F)F)cc2)[C@H]1c1ccc(CO)cc1	1.08
CCCC[C@@H](O)C1=C(COC)C[C@H]2C(=O)N(Cc3ccccc3)C(=O)[C@H]2[C@H]1CO	-1

Assay: HepG2 cell viability effects, profiling panel, calcein-AM fluorescence, 48 h, basal (AID 1164)
Details: higher = more signal

Compound	z-score
CCOC(=O)C[C@H]1[C@H](OC(=O)Cc2ccc3c(c2)OCO3)[C@@H](NC(=O)c2ccc3ccccc3n2)c2cc(OCCCO)ccc2N1C(=O)c1ccccc1	0.731
COc1ccc([Si](C)(C)[C@@H]2[C@@H](CC(=O)N(CCO)Cc3ccccc3)O[C@]3(C(=O)N(Cc4cccc(N5CCCCC5=O)c4)c4ccccc43)[C@H]2C)cc1	-2.56
C=C[C@@H](OC)[C@H](OC(=O)Nc1ccc(OC)cc1)c1ccc(O)c(F)c1	-0.723
CCCCCC1=C2CNC(C)(C(=O)OC)C=C2C(C)C1=O (stereo unspecified)	-1.29
O=C1NC(=O)C2C1C=CC(C(O)c1ccco1)N2Nc1ccc(Cl)cc1Cl (stereo unspecified)	-1.16
CCC#CCN(Cc1ccccc1Br)[C@H](/C=C/C1CC1)[C@@H](O)Cc1ccccc1	-0.713
